These results are taken from the supplement of paper PMC11732987, “Enantioselective OTUD7B fragment discovery through chemoproteomics screening and high-throughput optimisation” (Communications Chemistry, 2025).

Unmarked numbers belong to inactive results.

Assay in all cases: log2 ratio of Biotin-Ahx-Ub-VS probe labelling (fragment/DMSO); higher = less target engagement (more negative = stronger competition), active = hit call of the paper (q ≤ 0.05, log2 ratio ≤ -1)
What all share (details): compound concentration: 200 uM; treatment time: 3 h

In assay [1] the target is USP34 (UniProt Q70CQ2). In outline:
(§1)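 Triplicate samples of HEK293T lysate, 495 µg each, received fragment at 200 µM or vehicle for 3 h, followed by Biotin-Ahx-Ub-VS (0.5 µM final) for 1 h. After NeutrAvidin enrichment of labelled DUBs and LysC/trypsin digestion, peptides were run by diaPASEF LC-MS/MS. The values are average log2 fragment/vehicle ratios from global-median-normalised Spectronaut label-free quantities, tested by unpaired t-test on proteins having ≥2 unique peptides.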

In assay [2] the target is T1, USP36 (UniProt Q9P275).
T1 sequence (whole entry): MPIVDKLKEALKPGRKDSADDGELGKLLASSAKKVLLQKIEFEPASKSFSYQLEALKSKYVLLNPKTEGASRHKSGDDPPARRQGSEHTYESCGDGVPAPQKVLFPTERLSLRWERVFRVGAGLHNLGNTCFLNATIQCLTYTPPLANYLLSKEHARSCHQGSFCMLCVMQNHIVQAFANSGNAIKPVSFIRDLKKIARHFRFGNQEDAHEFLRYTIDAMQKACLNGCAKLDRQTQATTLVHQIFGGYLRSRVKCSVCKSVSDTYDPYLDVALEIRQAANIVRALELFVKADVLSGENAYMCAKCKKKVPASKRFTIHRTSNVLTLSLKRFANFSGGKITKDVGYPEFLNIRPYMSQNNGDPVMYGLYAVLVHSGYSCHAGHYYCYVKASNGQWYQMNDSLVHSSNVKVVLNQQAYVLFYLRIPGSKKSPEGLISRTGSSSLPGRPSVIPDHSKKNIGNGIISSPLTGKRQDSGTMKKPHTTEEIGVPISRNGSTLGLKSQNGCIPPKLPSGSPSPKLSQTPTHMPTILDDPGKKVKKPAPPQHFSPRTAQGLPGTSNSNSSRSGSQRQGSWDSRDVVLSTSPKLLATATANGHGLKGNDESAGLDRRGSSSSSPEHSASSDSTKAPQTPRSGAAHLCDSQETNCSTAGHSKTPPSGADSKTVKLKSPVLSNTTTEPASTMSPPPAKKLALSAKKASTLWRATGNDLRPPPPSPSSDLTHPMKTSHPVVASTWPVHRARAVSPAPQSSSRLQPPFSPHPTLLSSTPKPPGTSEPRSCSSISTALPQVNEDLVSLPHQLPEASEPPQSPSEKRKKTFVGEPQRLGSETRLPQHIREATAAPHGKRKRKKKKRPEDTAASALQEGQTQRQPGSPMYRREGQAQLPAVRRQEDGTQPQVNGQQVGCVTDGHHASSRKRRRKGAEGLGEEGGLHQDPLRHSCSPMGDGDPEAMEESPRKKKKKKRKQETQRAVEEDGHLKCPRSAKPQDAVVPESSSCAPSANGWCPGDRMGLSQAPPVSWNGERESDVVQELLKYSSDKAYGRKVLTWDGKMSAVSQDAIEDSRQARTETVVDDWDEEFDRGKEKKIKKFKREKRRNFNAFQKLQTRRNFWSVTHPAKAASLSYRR
In outline:
as §1

Assay [3] deals with T2, USP38 (UniProt Q8NB14).
T2 sequence (whole entry): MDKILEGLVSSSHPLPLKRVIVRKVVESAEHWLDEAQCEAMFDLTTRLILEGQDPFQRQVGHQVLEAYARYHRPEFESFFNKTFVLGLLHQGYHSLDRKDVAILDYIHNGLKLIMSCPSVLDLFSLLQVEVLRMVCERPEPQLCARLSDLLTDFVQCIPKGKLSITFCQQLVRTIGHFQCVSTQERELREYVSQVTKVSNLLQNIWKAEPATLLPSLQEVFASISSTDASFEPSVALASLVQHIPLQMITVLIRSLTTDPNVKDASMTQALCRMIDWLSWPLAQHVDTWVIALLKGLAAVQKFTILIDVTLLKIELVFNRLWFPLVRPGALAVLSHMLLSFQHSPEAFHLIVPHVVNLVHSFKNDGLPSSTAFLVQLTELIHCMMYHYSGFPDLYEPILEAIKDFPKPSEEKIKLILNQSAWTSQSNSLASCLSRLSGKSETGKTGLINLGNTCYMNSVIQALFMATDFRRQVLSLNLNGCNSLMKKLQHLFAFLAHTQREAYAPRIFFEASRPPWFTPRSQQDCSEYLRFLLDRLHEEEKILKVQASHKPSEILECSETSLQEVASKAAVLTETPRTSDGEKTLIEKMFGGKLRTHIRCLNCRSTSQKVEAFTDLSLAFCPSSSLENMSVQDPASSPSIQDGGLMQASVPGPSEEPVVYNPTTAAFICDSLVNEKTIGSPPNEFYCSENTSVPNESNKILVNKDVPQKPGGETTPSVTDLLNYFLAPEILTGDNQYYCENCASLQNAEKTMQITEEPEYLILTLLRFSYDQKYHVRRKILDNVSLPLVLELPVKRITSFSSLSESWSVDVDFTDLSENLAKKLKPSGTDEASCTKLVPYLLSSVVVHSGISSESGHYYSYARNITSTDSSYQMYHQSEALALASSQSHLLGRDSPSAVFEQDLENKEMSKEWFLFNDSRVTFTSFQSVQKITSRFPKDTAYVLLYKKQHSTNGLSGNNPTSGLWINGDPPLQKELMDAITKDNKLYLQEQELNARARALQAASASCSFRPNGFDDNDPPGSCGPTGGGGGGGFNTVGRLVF
In outline: as §1

Assay [4] has as its target T3, USP39 (UniProt Q53GS9).
T3 sequence (whole entry): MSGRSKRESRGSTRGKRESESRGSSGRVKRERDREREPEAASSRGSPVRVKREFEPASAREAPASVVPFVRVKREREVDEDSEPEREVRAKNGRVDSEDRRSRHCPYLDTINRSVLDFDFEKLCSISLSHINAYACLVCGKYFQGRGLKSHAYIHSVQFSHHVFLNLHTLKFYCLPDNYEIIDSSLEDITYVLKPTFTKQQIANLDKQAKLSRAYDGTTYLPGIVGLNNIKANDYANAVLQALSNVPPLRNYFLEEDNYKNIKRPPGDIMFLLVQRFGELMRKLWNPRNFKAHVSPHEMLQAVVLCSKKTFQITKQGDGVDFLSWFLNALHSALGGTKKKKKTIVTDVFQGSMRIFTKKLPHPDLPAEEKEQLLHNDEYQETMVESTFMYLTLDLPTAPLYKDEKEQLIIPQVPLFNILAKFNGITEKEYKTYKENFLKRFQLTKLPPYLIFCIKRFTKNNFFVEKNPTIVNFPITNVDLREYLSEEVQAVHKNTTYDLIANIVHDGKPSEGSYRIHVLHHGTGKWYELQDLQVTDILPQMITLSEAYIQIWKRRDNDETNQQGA
In outline: as §1

The target in assay [5] is T4, USP4 (UniProt Q13107).
T4 sequence (whole entry): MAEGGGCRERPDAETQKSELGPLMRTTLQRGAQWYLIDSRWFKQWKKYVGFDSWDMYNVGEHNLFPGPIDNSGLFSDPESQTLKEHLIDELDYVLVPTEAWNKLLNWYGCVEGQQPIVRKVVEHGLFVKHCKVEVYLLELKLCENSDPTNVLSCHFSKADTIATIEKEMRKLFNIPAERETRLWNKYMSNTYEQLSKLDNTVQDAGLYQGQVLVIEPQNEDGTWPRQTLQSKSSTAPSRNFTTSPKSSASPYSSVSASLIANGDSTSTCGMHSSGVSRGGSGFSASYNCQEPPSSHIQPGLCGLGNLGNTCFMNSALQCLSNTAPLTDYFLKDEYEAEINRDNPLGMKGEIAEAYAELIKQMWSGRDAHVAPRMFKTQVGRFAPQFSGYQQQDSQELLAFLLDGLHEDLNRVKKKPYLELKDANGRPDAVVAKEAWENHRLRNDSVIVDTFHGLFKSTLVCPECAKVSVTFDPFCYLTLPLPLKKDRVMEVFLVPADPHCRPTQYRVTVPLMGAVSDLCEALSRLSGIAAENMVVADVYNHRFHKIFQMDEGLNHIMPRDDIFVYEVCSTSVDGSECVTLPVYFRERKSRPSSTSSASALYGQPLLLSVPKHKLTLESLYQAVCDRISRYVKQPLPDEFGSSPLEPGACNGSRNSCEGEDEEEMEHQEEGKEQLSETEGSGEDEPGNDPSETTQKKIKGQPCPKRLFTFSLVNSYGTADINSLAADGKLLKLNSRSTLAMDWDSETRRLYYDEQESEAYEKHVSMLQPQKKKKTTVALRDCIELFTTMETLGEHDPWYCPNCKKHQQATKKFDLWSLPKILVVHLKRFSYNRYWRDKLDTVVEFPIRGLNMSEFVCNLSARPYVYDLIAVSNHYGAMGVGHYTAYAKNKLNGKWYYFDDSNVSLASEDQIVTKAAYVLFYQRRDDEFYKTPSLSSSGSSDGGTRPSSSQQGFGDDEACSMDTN
Summed up:
as §1

USP34, sequence (Q70CQ2 whole entry, the tested form may be a part): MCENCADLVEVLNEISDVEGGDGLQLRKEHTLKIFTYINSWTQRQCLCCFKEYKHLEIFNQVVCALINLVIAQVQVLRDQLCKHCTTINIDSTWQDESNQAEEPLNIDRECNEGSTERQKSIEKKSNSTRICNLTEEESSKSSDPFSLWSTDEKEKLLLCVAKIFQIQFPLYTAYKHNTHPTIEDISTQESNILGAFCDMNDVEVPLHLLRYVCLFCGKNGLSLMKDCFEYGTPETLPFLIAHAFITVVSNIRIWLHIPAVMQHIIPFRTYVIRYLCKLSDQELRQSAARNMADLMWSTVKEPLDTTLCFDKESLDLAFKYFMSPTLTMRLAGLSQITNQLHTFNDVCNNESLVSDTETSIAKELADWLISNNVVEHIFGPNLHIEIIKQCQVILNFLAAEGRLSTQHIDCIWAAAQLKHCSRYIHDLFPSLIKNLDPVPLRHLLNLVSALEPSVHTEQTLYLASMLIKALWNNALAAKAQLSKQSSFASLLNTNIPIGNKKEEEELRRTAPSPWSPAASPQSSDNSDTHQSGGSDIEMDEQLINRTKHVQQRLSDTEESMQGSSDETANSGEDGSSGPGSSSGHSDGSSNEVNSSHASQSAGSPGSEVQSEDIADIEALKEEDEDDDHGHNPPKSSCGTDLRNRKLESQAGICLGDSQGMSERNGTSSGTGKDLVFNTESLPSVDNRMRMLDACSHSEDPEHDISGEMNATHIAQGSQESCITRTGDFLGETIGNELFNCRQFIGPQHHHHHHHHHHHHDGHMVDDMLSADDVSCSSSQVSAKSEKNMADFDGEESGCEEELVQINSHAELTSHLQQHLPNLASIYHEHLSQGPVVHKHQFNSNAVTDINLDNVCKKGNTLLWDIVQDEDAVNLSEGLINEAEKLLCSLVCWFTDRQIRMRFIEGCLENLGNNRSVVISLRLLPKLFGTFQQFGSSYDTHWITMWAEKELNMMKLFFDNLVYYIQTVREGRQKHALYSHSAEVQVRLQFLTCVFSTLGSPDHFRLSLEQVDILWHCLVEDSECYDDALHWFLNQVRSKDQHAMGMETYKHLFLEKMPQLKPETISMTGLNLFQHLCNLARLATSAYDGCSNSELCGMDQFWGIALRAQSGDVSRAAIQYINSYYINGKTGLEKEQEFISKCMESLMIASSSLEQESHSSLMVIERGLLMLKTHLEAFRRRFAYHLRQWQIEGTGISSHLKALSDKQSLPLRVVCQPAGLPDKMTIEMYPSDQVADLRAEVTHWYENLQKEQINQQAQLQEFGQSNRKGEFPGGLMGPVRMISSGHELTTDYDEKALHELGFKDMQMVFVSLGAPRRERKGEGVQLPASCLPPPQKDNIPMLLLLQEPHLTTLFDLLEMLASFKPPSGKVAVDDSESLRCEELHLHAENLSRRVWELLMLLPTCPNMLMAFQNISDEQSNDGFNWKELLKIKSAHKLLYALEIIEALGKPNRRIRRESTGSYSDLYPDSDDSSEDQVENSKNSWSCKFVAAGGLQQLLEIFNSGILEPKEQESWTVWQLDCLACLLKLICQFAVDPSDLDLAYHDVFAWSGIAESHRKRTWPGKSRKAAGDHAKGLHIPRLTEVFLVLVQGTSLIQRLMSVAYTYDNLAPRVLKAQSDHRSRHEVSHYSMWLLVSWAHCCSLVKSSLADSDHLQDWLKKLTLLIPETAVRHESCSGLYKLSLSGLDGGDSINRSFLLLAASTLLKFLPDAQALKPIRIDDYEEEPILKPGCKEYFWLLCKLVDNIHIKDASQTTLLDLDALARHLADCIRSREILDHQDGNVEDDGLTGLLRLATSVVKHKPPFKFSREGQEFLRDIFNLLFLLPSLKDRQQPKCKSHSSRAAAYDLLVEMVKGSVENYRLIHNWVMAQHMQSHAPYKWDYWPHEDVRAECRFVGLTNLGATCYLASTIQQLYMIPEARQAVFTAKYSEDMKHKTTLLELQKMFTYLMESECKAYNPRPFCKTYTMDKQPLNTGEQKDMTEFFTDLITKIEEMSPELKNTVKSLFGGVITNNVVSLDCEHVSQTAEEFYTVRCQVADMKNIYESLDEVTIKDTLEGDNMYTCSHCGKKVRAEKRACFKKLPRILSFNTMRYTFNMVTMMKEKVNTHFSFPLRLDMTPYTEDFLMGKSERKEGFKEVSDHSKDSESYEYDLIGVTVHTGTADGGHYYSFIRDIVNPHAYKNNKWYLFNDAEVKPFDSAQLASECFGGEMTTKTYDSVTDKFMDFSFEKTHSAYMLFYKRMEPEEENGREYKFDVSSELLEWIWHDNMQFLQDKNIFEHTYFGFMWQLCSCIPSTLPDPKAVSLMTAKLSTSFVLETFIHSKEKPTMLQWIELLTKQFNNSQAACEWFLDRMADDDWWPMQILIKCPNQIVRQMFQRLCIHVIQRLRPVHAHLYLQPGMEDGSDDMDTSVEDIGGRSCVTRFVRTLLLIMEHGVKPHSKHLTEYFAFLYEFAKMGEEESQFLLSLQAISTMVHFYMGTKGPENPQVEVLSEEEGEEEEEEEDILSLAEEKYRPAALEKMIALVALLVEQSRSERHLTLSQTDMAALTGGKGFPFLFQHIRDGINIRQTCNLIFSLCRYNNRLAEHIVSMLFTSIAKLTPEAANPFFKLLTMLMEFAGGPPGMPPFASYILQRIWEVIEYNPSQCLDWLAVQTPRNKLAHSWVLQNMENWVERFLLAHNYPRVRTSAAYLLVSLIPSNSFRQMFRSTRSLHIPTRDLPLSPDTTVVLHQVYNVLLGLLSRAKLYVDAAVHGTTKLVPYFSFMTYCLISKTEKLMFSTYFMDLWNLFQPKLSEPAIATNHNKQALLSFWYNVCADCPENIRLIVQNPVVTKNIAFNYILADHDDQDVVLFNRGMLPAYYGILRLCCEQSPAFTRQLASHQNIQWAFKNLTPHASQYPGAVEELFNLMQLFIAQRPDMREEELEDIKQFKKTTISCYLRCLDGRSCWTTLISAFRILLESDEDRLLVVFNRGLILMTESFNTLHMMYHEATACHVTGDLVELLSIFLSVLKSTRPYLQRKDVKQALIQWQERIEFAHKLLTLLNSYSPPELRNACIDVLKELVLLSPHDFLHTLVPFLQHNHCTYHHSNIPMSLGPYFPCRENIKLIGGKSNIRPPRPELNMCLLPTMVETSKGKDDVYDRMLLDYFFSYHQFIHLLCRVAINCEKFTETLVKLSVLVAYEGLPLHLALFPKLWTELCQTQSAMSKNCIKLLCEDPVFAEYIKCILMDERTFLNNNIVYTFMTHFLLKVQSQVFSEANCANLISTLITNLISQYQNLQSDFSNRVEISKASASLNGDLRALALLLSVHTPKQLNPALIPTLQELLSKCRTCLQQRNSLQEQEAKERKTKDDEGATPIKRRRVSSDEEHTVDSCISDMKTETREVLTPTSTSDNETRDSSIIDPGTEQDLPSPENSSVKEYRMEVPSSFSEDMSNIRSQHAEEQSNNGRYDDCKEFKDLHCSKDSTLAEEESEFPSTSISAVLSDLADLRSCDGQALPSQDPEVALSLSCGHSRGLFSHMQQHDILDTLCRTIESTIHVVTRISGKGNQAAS

Turning to `O=C(CCl)N1CCc2[nH]c3ccccc3c2C1`, the “log2 ratio of Biotin-Ahx-Ub-VS probe labelling” value in assay [1] was -0.571; in assay [2] it was 0.0133; in assay [3] it was -0.674; in assay [4] it was 5.6e-06; in assay [5], -1.51 (active).
